4 compounds from ChEMBL document CHEMBL1961873, “Compounds: GSK PKIS; Assays: Nanosyn kinase panel” (2012) can be followed below.

The target in assay [1] is 5'-AMP-activated protein kinase catalytic subunit alpha-2 (Homo sapiens) (UniProt P54646). As to conditions: at 1 µM.
Assay [2] concerns the target T1, NUAK family SNF1-like kinase 1 (Homo sapiens) (UniProt O60285).
T1 sequence (whole entry): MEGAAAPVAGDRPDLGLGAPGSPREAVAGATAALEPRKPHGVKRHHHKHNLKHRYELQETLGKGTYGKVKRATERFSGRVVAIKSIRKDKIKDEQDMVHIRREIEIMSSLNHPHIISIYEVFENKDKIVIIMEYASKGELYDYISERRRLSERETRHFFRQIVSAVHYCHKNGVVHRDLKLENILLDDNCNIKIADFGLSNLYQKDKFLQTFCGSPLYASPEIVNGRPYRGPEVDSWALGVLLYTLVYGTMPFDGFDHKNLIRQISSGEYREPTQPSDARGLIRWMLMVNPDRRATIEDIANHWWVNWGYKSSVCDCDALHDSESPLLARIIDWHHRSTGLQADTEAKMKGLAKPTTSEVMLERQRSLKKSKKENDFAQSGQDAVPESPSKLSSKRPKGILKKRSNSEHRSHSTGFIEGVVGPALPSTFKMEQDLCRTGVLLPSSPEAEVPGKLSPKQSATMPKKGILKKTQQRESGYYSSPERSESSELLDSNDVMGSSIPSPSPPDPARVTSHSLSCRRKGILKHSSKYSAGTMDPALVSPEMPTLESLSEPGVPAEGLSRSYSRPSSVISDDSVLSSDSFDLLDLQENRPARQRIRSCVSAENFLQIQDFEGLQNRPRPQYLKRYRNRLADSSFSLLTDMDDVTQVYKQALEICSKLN
The note with it: at 0.1 µM.

Assay [3] concerns the target T1, NUAK family SNF1-like kinase 1 (Homo sapiens). The note with it: at 1 µM.
In assay [4] the target is T2, Serine/threonine-protein kinase BRSK1 (Homo sapiens) (UniProt Q8TDC3).
T2 sequence (whole entry): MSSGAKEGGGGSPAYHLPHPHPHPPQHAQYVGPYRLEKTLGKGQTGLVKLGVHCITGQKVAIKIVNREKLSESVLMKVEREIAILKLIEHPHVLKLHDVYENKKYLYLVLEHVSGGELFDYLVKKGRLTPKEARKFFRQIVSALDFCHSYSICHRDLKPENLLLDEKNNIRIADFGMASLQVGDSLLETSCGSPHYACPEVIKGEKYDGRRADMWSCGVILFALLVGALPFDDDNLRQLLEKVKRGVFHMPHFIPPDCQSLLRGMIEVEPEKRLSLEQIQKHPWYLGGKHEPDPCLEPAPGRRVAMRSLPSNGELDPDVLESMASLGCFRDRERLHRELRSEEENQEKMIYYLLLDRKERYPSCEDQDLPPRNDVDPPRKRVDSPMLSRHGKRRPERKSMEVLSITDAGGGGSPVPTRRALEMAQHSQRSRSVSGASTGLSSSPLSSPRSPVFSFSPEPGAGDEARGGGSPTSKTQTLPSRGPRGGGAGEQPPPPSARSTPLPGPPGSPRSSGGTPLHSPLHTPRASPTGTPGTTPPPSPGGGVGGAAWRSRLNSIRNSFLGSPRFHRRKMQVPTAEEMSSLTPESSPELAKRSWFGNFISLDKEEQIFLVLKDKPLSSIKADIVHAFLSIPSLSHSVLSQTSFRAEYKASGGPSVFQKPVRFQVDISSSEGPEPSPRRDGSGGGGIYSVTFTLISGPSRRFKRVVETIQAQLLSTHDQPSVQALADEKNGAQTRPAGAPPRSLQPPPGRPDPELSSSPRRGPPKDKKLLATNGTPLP
As to conditions: at 0.1 µM.

The target in assay [5] is T2, Serine/threonine-protein kinase BRSK1 (Homo sapiens). The note with it: at 1 µM.
Assay [6] deals with T3, Serine/threonine-protein kinase BRSK2 (Homo sapiens) (UniProt Q8IWQ3).
T3 sequence (whole entry): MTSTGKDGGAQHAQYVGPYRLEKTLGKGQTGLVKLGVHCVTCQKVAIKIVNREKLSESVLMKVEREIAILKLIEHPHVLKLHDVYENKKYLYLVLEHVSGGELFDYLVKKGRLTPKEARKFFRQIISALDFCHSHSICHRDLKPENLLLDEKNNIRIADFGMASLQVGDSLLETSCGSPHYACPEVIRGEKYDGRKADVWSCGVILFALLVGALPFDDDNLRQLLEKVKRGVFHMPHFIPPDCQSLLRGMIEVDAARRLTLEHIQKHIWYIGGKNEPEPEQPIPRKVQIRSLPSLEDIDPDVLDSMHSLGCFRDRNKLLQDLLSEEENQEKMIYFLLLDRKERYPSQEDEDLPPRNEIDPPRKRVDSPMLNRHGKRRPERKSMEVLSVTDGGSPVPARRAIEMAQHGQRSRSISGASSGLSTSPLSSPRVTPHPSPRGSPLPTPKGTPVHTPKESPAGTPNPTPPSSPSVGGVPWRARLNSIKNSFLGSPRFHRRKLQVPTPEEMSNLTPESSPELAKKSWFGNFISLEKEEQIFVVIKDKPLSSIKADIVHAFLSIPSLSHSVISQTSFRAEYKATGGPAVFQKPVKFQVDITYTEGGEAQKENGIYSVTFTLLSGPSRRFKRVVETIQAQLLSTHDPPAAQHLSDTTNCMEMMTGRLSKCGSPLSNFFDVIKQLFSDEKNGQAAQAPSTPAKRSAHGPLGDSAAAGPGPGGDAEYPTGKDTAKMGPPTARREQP
The note with it: at 0.1 µM.

In assay [7] the target is T3, Serine/threonine-protein kinase BRSK2 (Homo sapiens). The note with it: at 1 µM.
Assay [8] deals with Calcium/calmodulin-dependent protein kinase type 1D (Homo sapiens) (UniProt Q8IU85). As to conditions: at 0.1 µM.
Assay [9] has the same target. As to conditions: at 1 µM.
Assay [10] deals with Calcium/calmodulin-dependent protein kinase type II subunit alpha (Homo sapiens) (UniProt Q9UQM7). As to conditions: at 0.1 µM.
Assay [11] shares this target. The note with it: at 1 µM.
The target in assay [12] is Calcium/calmodulin-dependent protein kinase type II subunit delta (Homo sapiens) (UniProt Q13557). The note with it: at 0.1 µM.
For assay [13] the target is unchanged. The note with it: at 1 µM.
Assay [14] concerns the target T4, Calcium/calmodulin-dependent protein kinase type IV (Homo sapiens) (UniProt Q16566).
T4 sequence (whole entry): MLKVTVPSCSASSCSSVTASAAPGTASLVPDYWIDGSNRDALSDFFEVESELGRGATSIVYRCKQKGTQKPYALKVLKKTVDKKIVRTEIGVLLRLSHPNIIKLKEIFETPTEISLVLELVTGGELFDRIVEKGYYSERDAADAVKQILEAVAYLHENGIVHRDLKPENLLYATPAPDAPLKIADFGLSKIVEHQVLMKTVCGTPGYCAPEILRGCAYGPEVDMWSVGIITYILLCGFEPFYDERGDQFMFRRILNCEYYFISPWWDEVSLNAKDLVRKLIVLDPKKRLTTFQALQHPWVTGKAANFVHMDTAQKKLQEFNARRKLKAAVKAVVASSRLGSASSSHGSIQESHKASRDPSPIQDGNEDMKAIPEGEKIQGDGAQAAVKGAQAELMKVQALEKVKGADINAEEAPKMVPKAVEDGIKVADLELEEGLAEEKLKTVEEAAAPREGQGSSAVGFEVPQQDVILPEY
As to conditions: at 0.1 µM.

The target in assay [15] is T4, Calcium/calmodulin-dependent protein kinase type IV (Homo sapiens). As to conditions: at 1 µM.
For assay [16], the target named is T5, Serine/threonine-protein kinase Chk1 (Homo sapiens) (UniProt O14757).
T5 sequence (whole entry): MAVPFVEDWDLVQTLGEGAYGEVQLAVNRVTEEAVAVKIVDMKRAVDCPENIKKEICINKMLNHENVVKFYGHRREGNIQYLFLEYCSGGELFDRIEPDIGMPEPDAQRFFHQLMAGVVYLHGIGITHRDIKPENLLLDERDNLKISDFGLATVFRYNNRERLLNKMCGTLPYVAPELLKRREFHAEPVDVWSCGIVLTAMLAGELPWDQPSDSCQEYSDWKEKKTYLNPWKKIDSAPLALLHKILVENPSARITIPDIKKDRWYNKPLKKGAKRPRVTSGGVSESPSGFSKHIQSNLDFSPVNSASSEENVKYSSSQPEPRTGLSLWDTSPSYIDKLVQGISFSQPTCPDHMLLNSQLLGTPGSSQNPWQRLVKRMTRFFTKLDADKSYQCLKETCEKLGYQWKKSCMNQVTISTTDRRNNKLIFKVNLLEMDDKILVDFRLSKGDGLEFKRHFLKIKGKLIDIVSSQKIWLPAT
As to conditions: at 0.1 µM.

The target of assay [17] is T5, Serine/threonine-protein kinase Chk1 (Homo sapiens). As to conditions: at 1 µM.
Assay [18] has as its target Serine/threonine-protein kinase Chk2 (Homo sapiens) (UniProt O96017). As to conditions: at 0.1 µM.
The target is the same in assay [19]. As to conditions: at 1 µM.
In assay [20] the target is Death-associated protein kinase 1 (Homo sapiens) (UniProt P53355). As to conditions: at 0.1 µM.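 Further: reported figure is the mean inhibition of DAPK1.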

Each structure is given as a SMILES string.

Chain of Calcium/calmodulin-dependent protein kinase type II subunit alpha (Homo sapiens) (Q9UQM7 whole entry): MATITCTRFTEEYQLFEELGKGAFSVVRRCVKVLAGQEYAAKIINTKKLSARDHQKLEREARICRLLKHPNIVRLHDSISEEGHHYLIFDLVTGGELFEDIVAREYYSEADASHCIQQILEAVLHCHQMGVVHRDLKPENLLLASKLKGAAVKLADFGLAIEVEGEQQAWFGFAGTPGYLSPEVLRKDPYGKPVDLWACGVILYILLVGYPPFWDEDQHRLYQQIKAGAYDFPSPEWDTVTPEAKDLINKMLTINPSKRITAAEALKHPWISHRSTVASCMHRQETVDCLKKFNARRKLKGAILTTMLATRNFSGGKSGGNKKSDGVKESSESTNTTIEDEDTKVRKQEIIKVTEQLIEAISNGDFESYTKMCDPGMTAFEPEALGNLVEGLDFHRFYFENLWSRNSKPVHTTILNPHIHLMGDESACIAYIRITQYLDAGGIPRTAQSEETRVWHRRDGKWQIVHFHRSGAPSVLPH
Chain of Serine/threonine-protein kinase Chk2 (Homo sapiens) (O96017 whole entry): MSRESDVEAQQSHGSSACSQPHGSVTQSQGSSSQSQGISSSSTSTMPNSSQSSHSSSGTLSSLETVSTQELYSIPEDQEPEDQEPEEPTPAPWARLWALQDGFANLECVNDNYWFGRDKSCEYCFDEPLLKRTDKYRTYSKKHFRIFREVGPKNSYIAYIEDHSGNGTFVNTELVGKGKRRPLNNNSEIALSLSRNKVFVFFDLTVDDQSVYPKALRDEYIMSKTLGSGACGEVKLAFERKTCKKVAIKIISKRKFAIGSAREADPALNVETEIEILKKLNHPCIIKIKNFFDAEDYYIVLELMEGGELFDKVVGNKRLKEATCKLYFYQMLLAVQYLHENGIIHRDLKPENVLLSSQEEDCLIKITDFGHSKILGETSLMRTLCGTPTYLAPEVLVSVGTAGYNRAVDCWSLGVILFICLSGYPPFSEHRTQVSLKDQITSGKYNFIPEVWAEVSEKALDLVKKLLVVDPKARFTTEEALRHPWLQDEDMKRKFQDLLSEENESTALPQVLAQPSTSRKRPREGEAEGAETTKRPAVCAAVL
Chain of 5'-AMP-activated protein kinase catalytic subunit alpha-2 (Homo sapiens) (P54646 whole entry, looked up): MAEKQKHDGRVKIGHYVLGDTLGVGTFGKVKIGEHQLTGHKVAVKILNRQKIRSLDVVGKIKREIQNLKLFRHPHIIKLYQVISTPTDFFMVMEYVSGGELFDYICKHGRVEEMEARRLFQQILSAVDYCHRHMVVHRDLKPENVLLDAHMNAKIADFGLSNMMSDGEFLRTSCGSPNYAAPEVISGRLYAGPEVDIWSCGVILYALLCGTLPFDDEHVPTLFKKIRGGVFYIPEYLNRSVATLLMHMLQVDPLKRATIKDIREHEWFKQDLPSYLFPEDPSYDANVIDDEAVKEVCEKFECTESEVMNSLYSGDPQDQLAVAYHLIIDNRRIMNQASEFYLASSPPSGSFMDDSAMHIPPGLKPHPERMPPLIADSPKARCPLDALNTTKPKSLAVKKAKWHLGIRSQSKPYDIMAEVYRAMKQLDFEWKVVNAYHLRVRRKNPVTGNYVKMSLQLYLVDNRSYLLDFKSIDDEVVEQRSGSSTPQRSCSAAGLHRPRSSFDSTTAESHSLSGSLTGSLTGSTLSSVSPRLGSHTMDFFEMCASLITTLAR
Chain of Calcium/calmodulin-dependent protein kinase type 1D (Homo sapiens) (Q8IU85 whole entry, looked up): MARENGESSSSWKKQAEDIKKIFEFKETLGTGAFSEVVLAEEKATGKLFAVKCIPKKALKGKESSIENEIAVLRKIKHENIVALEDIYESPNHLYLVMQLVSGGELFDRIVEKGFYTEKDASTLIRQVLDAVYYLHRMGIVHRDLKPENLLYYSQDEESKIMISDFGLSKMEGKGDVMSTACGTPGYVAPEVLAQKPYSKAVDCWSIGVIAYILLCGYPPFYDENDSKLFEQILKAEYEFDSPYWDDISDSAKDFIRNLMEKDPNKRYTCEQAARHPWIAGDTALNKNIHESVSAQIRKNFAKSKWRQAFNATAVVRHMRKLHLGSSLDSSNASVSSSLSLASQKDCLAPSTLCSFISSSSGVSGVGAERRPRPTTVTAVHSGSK
Chain of Death-associated protein kinase 1 (Homo sapiens) (P53355 whole entry, looked up): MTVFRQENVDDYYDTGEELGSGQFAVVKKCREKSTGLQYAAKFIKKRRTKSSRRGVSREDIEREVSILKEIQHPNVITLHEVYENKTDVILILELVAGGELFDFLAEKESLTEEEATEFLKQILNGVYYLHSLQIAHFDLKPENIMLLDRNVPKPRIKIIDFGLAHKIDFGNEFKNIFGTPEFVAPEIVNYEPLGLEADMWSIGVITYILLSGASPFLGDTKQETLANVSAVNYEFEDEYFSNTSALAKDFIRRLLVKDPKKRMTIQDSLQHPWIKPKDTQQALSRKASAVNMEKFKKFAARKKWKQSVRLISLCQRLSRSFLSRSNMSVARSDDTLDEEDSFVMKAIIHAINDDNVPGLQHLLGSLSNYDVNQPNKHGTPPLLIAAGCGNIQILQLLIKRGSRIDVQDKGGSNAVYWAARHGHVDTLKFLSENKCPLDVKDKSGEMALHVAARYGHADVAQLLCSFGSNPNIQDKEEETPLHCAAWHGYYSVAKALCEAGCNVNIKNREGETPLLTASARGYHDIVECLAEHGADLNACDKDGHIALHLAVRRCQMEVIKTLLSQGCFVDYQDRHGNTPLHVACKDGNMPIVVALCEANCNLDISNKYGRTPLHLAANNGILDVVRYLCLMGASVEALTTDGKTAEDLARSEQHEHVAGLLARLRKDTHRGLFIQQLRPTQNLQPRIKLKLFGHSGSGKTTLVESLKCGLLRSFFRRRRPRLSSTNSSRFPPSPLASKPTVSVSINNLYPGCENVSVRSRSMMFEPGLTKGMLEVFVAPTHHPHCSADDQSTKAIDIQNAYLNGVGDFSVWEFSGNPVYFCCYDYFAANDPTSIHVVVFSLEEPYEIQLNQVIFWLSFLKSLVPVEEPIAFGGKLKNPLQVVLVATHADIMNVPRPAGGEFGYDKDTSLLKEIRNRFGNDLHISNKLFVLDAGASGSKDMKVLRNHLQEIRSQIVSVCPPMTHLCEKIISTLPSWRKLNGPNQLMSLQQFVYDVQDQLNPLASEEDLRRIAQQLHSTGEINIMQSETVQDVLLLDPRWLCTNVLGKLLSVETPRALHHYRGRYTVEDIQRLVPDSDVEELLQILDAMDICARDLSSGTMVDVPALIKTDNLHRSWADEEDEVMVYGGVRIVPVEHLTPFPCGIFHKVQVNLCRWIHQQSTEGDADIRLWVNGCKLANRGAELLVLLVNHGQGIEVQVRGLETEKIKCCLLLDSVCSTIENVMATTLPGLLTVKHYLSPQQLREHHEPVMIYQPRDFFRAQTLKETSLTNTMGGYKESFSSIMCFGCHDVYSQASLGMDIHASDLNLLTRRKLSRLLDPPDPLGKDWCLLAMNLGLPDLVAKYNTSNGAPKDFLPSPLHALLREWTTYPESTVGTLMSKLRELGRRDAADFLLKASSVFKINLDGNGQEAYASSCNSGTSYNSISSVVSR
Chain of Calcium/calmodulin-dependent protein kinase type II subunit delta (Homo sapiens) (Q13557 whole entry): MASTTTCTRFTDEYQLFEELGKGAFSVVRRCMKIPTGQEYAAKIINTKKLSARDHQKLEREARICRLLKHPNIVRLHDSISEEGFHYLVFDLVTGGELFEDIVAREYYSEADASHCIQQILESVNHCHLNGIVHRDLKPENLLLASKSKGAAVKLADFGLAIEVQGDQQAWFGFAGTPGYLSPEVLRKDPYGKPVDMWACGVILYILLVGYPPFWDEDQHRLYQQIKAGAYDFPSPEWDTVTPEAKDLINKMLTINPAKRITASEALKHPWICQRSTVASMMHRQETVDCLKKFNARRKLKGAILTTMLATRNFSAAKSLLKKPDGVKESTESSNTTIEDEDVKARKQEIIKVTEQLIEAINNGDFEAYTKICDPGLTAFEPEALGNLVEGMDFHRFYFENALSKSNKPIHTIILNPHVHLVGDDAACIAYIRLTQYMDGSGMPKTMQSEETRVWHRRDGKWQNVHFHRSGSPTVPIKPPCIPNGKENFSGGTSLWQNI

Usually inhibition stands for the change of the read-out against control, counted positive when it falls. In the case of `NC(=O)c1sc(-n2cnc3cc(C(F)(F)F)ccc32)cc1OCc1ccccc1Br`, the inhibition in assay [1] is 4.05%; in assay [2], -0.04%; in assay [3], 2.91%; in [4] it was 1.16%; in assay [5], 3.25%; in [6] it was 2.43%. Also, the inhibition in assay [7] was 8.5%; in [8], 0.11%; in assay [9], 1.53%; in assay [10] it was 2.4%; in [11], -0.17%; in assay [12] it was 2.18%. Further, the inhibition in assay [13] is 1.35%; in assay [14], 2.89%; in assay [15], 1.08%; in assay [16], -0.06%; in [17] it was 0.96%; in [18], 1.22%. Besides, the inhibition in assay [19] is 0.32%; in assay [20] it was 1.27%.

In the case of `COc1cccc(COc2cc(-n3cnc4ccccc43)sc2C(N)=O)c1`, the inhibition was 1.39% in [1]; -2.73% in [2]; 8.04% in assay [3]; -0.43% in assay [4]; 5.63% in assay [5]; 0.26% in assay [6]. Besides, the inhibition in assay [7] was 4.17%; in assay [8], 0.91%; in assay [9], 0.38%; in assay [10] it was 0.37%; in assay [11], -0.42%; in [12], 0.07%. In addition, the inhibition in [13] was -0.84%; in assay [14], 2.92%; in assay [15], -0.29%; in [16], 2.18%; in assay [17], -2.21%; in assay [18], -0.72%. The inhibition in assay [19] was -0.59%; in assay [20] it was 1.92%.

Take `COc1cccc(-n2ncc3c(N/N=C/c4ccncc4)ncnc32)c1`: the inhibition in [1] is 7.87%; in assay [2], 16.1%; in assay [3], 54.6%; in assay [4] it was 11.2%; in assay [5], 52.5%; in assay [6], 18.6%. The inhibition in [7] amounted to 60.1%; in assay [8], 0.07%; in assay [9], 2.43%; in assay [10], 4.53%; in assay [11] it was 6.87%; in [12] it was 4.21%. For the same compound, the inhibition is 12.8% in [13]; -0.17% in [14]; -1.96% in assay [15]; 3.28% in [16]; 5.7% in [17]; 2.56% in assay [18]. Moreover, the inhibition in assay [19] is 4.89%; in [20], 4.45%.

Consider `CCn1c(-c2nonc2N)nc2c(C#CC(C)(C)O)nc(O[C@@H](CN)c3ccccc3)cc21`, for which the inhibition in assay [1] stood at 68.1%; in [2], 24.4%; in [3] it was 69.6%; in assay [4] it was 6.66%; in assay [5], 38.4%; in assay [6], 13.7%. Moreover, the inhibition was 58.8% in [7]; 13.2% in [8]; 29.4% in assay [9]; -1.19% in assay [10]; 1.68% in assay [11]; -0.76% in [12]. The inhibition was 14.3% in [13]; -0.23% in assay [14]; 4.51% in assay [15]; -3.48% in assay [16]; 31.1% in assay [17]; 2.31% in assay [18]. Besides, the inhibition in assay [19] is 26.7%; in assay [20], -0.91%.
